According to PubChem BioAssay AID493131 (Broad Institute, 2011):
In all, about 340,000 compounds went through this assay and about 3,300 (0.97%) were called active. The sample holds actives, similar compounds and a random draw of the others, so the mix is not that of the screen.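 The calls were made as follows: active = mean activation above about 17%, with every replicate also reaching it (limit read from the data, passing the limit was not always enough); inconclusive = only one of the two conditions met; inactive = the rest.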

biological target: Protein FosB (Mus musculus) (UniProt P13346); experiment: activators of delta FosB homodimer, primary screen, biochemical, fluorescence polarization, TAMRA-CDK5 oligo, single point (AID 493131); settings: purified delta FosB, at 25 µM, active compounds read high, percent of positive-control signal above neutral wells;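 also: fluorescence polarization rise as delta FosB binds a TAMRA Cdk5 AP-1 oligo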
Sequence (P13346 whole entry, looked up): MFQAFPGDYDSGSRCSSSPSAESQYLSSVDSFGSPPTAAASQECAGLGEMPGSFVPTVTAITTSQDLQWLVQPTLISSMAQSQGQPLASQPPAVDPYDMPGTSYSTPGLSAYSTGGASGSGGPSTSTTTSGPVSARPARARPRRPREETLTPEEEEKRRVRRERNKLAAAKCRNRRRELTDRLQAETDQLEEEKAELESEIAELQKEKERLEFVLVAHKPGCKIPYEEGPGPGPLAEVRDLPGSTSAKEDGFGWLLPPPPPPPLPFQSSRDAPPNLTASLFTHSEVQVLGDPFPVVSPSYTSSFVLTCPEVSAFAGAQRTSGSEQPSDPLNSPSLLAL

activation, inactive:
CCOC(=O)N1CCN(S(=O)(=O)c2ccc(-n3cnnn3)cc2)CC1 -6.35%
Cc1cccc(Nc2nnc(SCC(=O)c3c(N)n(C4CC4)c(=O)[nH]c3=O)s2)c1C -2.18%
COc1ccc(OC)c(-n2c(=S)[nH]c3cc(C(=O)N4CCCCC4)ccc3c2=O)c1 0.446%
COC(=O)c1ccc(CSc2ccc(S(=O)(=O)N3CCCCC3)cn2)cc1 8.71%
O=C(NCc1cccs1)c1cc(-c2ccccn2)nc2ccc(Br)cc12 2.96%
CC1=C(C(=O)OCc2ccccc2)C(c2ccc(C(F)(F)F)cc2)NC(=O)N1CCCCCC(=O)O (stereo not drawn) -6.43%
COc1ccc(S(=O)(=O)N2CCCCC2)cc1NC(=O)c1cc([N+](=O)[O-])ccc1N1CCOCC1 5.22%
CCOC(=O)c1cc(=O)c2ccc(OCc3ccccc3)cc2o1 -2.05%
COc1cc(C(C)=O)ccc1OC(C)C(=O)Nc1ccc(S(=O)(=O)N2CCCC2)cc1 (stereo not drawn) -5.8%
C/C(CC(=O)NCc1ccc(Cl)cc1)=N\NC(=O)COc1ccc(C)cc1Br -6.55%
N#CCCN1CCN(S(=O)(=O)c2ccc(S(=O)(=O)NC3CCCCC3)cc2)CC1 -3.88%
CS(=O)(=O)N1CCN=C1SCc1ccc(F)cc1 1.39%
COC(=O)c1ccc(S(=O)(=O)N2CCc3ccccc3C2)cc1 -1.34%
C=CCNC(=O)/C=C/c1ccc(C(C)C)cc1 -5.28%
CC(=O)c1cccc(-c2ccc(CN3C(CC(C)C)C(=O)N(Cc4cn(CC5CCCCC5)nn4)CCS3(=O)=O)cc2)c1 (stereo not drawn) -19.5%
Nc1nnc(SCC(=O)OCc2ccc(Cl)c(Cl)c2)s1 -5.37%
COc1c(O)cc2oc(-c3ccc(O)c(O)c3)cc(=O)c2c1O -4.25%
Cc1[nH]c2c(C(=O)N3CCCC(CCC(=O)NCc4ccccc4F)C3)cccc2c1C (stereo not drawn) -10%

activation, active:
Cc1ccccc1NC(=O)c1ccc(COc2ccc3c(C)cc(=O)oc3c2)cc1 22.2%
COc1ccc(C(=O)n2nc(-c3ccc(Cl)cc3)nc2N)cc1OC 30.9%
CCc1ccc(CNC(=O)C2CCN(c3nnc(C)c4c(C)n(-c5ccc(C)cc5)nc34)CC2)cc1 82.7%
CC(=O)Nc1ccc(NC(=O)COc2ccccc2C(=O)Nc2cccc(Cl)c2Cl)cc1 26%
CCOc1ccc2nc(NC(=O)c3cc([N+](=O)[O-])ccc3N3CCOCC3)sc2c1 26.6%
